{"source": "the supplement of paper PMC11001985", "note": "Values without a mark were called inactive."}
{"compound": "C#CCNC(=O)CCSSCCC(=O)NCCc1ccc(C=O)c(C=O)c1", "experiment": "lysine labeling ratio R10:1 (500 µM / 50 µM probe), SILAC-ABPP in living cells; higher = lower intrinsic lysine reactivity toward the probe, active = 2 or less", "conditions": "HeLa; probe concentrations 500 vs 50 µM", "summary_of_the_method": "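Living SILAC light and heavy HeLa cells in PBS at room temperature were treated with an alkyne-tagged, disulfide-linked lysine probe at 50 µM or 500 µM, with forward and reverse label swaps. The mixed lysates were clicked to biotin-azide, digested with trypsin, captured on neutravidin, released with DTT, alkylated and run by LC-MS/MS on a TIMS-TOF Pro. R for each lysine is the filtered median high-probe/low-probe MS1 peptide ratio, taken again as the median over forward and reverse replicates. Any value above 20 is set to 20.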"}
{"target": "CD55 (lysine site: K160) (UniProt P08174)", "sequence (P08174 whole entry)": "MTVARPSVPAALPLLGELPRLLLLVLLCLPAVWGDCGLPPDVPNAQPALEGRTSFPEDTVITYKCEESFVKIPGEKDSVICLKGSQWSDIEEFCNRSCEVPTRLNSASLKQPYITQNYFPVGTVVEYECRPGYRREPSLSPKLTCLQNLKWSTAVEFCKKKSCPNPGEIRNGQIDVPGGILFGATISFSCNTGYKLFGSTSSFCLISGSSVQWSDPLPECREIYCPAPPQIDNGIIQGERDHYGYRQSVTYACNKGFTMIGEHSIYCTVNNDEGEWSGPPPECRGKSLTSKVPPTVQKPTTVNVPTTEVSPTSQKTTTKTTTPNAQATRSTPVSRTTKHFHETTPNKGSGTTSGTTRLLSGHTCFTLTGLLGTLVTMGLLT", "lysine labeling ratio R10:1": "1.09 (active)"}
{"target": "UniProt P0C0S5 (lysine site: K16)", "sequence (P0C0S5 whole entry)": "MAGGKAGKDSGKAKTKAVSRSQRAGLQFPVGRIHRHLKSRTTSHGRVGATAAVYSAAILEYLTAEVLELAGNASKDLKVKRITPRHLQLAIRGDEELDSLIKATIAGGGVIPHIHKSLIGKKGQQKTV", "lysine labeling ratio R10:1": "1.12 (active)"}
{"target": "HINT1 (lysine site: K30) (UniProt P49773)", "sequence (P49773 whole entry)": "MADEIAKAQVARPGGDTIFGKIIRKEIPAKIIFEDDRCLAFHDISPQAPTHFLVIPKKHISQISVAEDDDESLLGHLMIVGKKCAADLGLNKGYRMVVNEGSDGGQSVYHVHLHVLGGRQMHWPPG", "lysine labeling ratio R10:1": "1.48 (active)"}
{"target": "PAICS (lysine site: K261) (UniProt P22234)", "lysine labeling ratio R10:1": "0.93 (active)"}
{"target": "RTN4 (lysine site: K1066) (UniProt Q9NQC3)", "lysine labeling ratio R10:1": 3.4}
{"target": "UniProt Q9UHN6 (lysine site: K1177)", "lysine labeling ratio R10:1": 6.32}
{"target": "CALD1 (lysine site: K674) (UniProt Q05682)", "lysine labeling ratio R10:1": 2.25}
{"target": "L1CAM (lysine site: K531) (UniProt P32004)", "lysine labeling ratio R10:1": 7.51}
{"target": "UniProt Q9HAB3 (lysine site: K437)", "sequence (Q9HAB3 whole entry)": "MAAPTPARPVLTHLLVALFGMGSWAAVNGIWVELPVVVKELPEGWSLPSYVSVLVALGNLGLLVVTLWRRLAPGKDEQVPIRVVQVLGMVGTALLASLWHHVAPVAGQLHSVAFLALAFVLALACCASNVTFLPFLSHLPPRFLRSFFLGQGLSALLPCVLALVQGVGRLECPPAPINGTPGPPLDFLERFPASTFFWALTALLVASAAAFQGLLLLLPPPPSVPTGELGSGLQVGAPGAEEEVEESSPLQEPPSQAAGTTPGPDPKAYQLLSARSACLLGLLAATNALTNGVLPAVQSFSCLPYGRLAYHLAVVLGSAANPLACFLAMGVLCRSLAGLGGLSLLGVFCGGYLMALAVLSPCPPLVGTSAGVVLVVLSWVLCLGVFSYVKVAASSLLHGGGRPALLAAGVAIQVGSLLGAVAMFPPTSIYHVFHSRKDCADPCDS", "lysine labeling ratio R10:1": 2.11}
{"target": "DSG2 (lysine site: K141) (UniProt Q14126)", "sequence (Q14126 whole entry)": "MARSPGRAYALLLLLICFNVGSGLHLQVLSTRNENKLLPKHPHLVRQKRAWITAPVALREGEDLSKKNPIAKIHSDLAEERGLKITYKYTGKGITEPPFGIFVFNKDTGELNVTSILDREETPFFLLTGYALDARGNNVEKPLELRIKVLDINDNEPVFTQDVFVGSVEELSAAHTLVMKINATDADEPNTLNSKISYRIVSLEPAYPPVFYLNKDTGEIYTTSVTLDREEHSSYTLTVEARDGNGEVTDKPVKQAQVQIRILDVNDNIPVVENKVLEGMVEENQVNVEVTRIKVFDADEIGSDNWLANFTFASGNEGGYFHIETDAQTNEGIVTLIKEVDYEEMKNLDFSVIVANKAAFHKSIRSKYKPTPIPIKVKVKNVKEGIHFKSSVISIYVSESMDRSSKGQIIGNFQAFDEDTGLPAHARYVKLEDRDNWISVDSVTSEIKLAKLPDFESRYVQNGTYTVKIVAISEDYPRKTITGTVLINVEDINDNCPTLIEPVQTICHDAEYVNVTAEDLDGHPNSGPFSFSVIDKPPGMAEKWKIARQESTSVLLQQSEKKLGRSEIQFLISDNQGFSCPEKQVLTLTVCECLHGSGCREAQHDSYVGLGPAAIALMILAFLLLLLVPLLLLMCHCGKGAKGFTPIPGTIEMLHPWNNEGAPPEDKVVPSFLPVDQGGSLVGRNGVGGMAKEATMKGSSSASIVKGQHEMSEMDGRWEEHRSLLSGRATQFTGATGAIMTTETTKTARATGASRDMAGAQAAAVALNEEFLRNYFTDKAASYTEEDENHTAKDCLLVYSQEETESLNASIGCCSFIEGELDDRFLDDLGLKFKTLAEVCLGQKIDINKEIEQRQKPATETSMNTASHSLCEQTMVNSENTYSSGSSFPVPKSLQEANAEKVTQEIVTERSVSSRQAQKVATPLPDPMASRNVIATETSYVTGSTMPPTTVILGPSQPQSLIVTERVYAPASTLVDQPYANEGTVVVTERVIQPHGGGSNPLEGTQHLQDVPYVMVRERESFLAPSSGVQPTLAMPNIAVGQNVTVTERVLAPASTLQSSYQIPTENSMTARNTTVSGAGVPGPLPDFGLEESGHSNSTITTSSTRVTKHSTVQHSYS", "lysine labeling ratio R10:1": 4.68}
{"target": "UniProt P46781 (lysine site: K139)", "lysine labeling ratio R10:1": 3}
{"target": "UniProt P48047 (lysine site: K84)", "sequence (P48047 whole entry)": "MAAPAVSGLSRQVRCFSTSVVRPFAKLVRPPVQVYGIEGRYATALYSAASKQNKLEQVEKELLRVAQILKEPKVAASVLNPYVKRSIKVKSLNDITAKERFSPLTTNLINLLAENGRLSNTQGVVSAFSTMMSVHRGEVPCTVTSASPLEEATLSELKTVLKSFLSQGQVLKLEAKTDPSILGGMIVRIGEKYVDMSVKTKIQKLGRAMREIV", "lysine labeling ratio R10:1": 4.75}
{"target": "UniProt Q9UHI8 (lysine site: K619)", "sequence (Q9UHI8 whole entry)": "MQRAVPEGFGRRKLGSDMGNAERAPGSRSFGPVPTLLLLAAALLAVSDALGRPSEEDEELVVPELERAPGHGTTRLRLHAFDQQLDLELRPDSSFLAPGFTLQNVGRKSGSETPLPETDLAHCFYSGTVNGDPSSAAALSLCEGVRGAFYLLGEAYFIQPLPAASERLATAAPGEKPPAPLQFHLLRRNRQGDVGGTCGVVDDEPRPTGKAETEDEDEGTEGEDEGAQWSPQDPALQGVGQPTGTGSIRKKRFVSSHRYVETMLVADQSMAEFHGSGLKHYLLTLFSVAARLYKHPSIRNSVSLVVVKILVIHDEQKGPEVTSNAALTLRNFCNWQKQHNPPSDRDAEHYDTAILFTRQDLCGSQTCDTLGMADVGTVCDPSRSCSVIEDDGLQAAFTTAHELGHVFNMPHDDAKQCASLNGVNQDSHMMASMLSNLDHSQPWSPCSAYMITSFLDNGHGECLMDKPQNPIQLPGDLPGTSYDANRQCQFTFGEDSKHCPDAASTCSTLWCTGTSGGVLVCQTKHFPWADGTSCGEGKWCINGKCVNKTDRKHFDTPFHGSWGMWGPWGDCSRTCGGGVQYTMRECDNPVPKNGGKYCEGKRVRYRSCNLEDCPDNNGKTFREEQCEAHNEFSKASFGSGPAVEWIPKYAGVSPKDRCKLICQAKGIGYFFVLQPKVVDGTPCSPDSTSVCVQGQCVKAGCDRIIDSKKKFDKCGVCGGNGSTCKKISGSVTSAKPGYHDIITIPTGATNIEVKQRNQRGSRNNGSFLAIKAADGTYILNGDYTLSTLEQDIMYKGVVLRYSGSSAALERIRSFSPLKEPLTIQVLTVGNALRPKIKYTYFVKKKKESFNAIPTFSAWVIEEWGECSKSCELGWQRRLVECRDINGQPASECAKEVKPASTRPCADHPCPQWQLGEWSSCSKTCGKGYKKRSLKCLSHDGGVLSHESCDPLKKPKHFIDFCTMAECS", "lysine labeling ratio R10:1": 2.67}
{"target": "UniProt P78333 (lysine site: K385)", "sequence (P78333 whole entry)": "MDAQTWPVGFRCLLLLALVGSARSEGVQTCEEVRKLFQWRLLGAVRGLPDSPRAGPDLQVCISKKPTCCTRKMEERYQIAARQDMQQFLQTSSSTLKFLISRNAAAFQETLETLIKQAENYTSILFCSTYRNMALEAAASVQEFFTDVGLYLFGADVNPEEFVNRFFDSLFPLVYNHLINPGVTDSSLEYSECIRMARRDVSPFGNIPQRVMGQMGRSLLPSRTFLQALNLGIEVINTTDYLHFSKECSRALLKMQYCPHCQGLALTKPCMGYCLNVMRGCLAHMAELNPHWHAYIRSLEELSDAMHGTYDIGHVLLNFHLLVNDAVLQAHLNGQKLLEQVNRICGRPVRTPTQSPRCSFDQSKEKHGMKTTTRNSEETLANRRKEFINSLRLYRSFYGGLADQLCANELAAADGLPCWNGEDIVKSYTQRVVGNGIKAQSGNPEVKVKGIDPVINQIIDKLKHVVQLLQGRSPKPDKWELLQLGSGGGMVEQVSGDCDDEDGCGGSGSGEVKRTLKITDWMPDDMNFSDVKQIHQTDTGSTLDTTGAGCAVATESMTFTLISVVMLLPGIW", "lysine labeling ratio R10:1": 2.8}
{"target": "UniProt Q15149 (lysine site: K3476)", "lysine labeling ratio R10:1": "1.8 (active)"}
{"target": "UniProt P62249 (lysine site: K26)", "lysine labeling ratio R10:1": "1.43 (active)"}
{"target": "NCL (lysine site: K449) (UniProt P19338)", "sequence (P19338 whole entry)": "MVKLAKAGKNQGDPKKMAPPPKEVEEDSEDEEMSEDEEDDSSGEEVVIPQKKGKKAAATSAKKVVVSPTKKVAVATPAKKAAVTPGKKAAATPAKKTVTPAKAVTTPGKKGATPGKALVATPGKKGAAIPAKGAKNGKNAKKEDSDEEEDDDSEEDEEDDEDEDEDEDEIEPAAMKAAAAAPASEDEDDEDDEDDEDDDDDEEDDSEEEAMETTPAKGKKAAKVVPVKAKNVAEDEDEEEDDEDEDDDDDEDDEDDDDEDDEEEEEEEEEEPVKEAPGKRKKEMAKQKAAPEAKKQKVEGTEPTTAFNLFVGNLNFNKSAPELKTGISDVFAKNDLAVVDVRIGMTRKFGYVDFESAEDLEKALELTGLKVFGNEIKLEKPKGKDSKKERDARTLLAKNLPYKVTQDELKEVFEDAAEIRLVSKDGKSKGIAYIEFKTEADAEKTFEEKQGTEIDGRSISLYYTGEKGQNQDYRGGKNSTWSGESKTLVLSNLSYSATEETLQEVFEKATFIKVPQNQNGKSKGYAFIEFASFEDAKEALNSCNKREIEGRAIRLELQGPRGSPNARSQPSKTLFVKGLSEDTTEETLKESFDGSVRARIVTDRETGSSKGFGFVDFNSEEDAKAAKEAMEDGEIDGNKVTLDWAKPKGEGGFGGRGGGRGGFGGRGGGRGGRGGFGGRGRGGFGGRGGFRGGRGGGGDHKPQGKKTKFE", "lysine labeling ratio R10:1": "0.805 (active)"}
{"target": "TMEM109 (lysine site: K215) (UniProt Q9BVC6)", "sequence (Q9BVC6 whole entry)": "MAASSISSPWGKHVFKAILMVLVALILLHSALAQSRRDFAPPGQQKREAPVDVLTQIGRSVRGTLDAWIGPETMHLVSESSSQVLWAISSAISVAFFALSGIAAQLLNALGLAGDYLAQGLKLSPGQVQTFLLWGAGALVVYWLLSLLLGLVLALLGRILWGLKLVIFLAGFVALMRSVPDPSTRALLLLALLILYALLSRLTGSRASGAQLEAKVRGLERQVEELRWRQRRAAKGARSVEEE", "lysine labeling ratio R10:1": 3.67}
